Measured values published in article PMC4336329 (PLoS ONE, 2015).
About 14,000 (4.5%) of roughly 310,000 compounds showed an effect of 50% or more. The effect is printed as a negative number. The list comes from a sample in which strong results are over-represented; it also holds similar structures and randomly drawn compounds.

Each molecule was assayed against human ether-à-go-go-related gene (hERG) potassium channel (human, UniProt Q12809) (assay: primary screen, population patch clamp on CHO cells stably expressing hERG; higher = less effect of the substance).
Chain of human ether-à-go-go-related gene (hERG) potassium channel (Q12809 whole entry, looked up): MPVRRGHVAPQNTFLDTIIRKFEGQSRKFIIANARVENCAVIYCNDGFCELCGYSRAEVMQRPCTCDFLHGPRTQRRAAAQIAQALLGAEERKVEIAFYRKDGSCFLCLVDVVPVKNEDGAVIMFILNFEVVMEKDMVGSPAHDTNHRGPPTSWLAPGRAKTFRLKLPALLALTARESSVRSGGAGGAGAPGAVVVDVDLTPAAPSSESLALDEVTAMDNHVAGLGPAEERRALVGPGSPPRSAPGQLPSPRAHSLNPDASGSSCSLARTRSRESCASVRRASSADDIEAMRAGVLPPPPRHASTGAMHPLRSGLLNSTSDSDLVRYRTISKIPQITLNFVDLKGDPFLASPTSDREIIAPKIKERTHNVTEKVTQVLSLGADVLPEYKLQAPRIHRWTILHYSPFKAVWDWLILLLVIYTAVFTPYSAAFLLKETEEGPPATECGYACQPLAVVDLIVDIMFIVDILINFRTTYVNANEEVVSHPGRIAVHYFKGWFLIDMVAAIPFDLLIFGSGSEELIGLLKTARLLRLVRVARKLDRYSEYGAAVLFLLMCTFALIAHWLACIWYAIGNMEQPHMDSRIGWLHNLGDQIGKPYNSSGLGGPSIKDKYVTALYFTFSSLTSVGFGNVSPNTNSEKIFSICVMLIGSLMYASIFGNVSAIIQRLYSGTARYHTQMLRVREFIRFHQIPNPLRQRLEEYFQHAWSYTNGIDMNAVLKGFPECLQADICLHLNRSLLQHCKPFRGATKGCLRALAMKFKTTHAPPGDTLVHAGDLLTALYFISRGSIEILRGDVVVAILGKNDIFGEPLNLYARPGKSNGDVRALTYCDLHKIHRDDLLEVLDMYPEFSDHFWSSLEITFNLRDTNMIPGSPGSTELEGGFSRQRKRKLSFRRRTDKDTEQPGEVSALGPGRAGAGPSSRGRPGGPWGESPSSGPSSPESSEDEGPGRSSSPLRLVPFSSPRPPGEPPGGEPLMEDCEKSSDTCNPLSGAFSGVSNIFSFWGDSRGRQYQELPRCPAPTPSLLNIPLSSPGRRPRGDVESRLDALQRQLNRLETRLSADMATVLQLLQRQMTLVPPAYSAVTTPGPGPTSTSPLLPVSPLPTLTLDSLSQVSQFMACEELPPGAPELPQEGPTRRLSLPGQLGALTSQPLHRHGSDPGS
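Also: peak tail current of the secondary pulse compared with the same well before compound.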

SMILES	hERG current change (%, negative = inhibition) at 10uM
CCOc1ccc2oc(=O)cc(CN3CCOCC3)c2c1	-1.8%
CCCCN(C(=O)c1cc(OC)c(OC)c(OC)c1)C1=CC2CCC(C1)N2C.Cl (stereo not drawn)	-20.2%
COCCn1c(SCC(=O)N2CCCCC2)nc2ccccc2c1=O	-49.3%
O=C(NCc1ccccc1)c1ccc[n+]([O-])c1	30.8%
NC(=O)COc1ccc(Cc2ncc(C(F)(F)F)cc2Cl)cc1	-2.34%
COc1ccc(F)c(CN(C)CC2CCCN(CCc3ccc(F)cc3)C2)c1 (stereo not drawn)	-73.4%
CCCNC(=O)NC(C)C12CC3CC(CC(C3)C1)C2 (stereo not drawn)	-12.6%
COc1ccc(C(=O)N/C(=C/c2cccnc2)C(=O)NCc2ccco2)cc1OC	9.12%
O=C(O)CN1CCN(C(c2ccccc2)c2ccccc2)CC1	30.4%
O=C(c1ccc(F)cc1)C1CCN(C(=O)c2ccncc2)CC1	-22.4%
Cc1c(C(=O)Nc2cc(S(=O)(=O)N3CCOCC3)ccc2N2CCN(C)CC2)oc2ccccc12	-10.8%
Cc1cc(C)nc(N/N=C/c2cn[nH]c2-c2ccc(F)cc2)n1	8.66%
O=c1c(C=NCCCO)c(-c2ccccc2)[nH]n1-c1nc2ccccc2s1	-72.6%
CCc1ccccc1NC(=S)NC1CC2CCCC(C1)N2Cc1cccs1 (stereo not drawn)	-4.03%
Cc1ccc(-c2noc(CCCN3C(=O)c4ccccc4C3=O)n2)cc1	9.03%
COc1ccc(N(CC(=O)N2CCc3ccccc3C2)S(C)(=O)=O)cc1Cl	-25.7%
CC(C)N1C(=O)C2ON(c3ccccc3)C(c3cccs3)C2C1=O (stereo not drawn)	-16.6%
CCOC(=O)C1CCCN(Cc2cc(=O)oc3cc(C)c(C)cc23)C1 (stereo not drawn)	-19.3%
O=C1N=NC2=C1c1c3ccccc3c(O)n1CC2	3.49%
Cc1ccc(C(=O)N/C(=C/c2cccs2)C(=O)NCCCn2ccnc2)cc1	-71.9%
COc1ccc(OC)c(C(c2nnnn2Cc2ccccc2)N2CCN(C3CCCCC3)CC2)c1.Cl (stereo not drawn)	-53.9%
CCCCCc1ccc(OCCCC[n+]2ccc(C)cc2)c(CCCCC)c1.[Cl-]	-77%
Cc1ccc(C)c(CN2CCSCC2)c1	17.3%

SMILES	hERG current change (%, negative = inhibition) at 10uM
CC(=O)Nc1ccc(CN2CCCC(C(=O)c3ccc(C(F)(F)F)cc3)C2)cc1 (stereo not drawn)	-77.3%
COc1cccc(OCc2nnc(SCC(=O)NCc3ccco3)n2C)c1	-0.586%
Cc1c(OCC(=O)NCCCN2CCOCC2)ccc2c1oc(=O)c1ccccc12	-46.6%
O=C(COC(=O)C1CCN(c2ccc(C(F)(F)F)cn2)CC1)Nc1ccc(F)cc1[N+](=O)[O-]	13%
O=C(CN1CCN(CC(=O)Nc2ccccn2)CC1)Nc1ccccn1	-36%
CC1CC(C)CN(C(=O)c2ccc3ccccc3c2)C1 (stereo not drawn)	-19.2%
CCN(CC)CCCOC(=O)C(c1ccccc1)c1ccccc1.Cl	-56.5%
CCOC(=O)c1c(NC(C)=O)sc2c1CCN(Cc1ccccc1)C2.Cl	-20.5%
Cn1c(CCN2CCOCC2)nc2cc(NC(=O)COc3ccc(Cl)cc3)ccc21	-55.4%
O=S(=O)(Nc1nc2cc3c(cc2nc1Cl)OCCO3)c1ccccc1	-15.5%
CCN1CCN(CCNC(=O)Cn2c(=O)c3cccn3c3ccc(F)cc32)CC1	-2.61%
O=C(COC(=O)c1ccncc1)Nc1cc(Cl)ccc1Cl	6.07%
Cc1ccc(CN2CCN(Cc3cc(=O)c4ccccc4[nH]3)CC2CCO)o1 (stereo not drawn)	-30.8%
COc1cc(C2NC(=O)c3ccccc3O2)cc(OC)c1OC (stereo not drawn)	-9.55%
COc1cccc(C(=O)N2CCC3(CC2)OCCO3)c1	20.3%
COc1cc2c(cc1OC)CN(C(=O)C(C)(C)C)CC2	17.6%
CC(=O)c1ccc(N2CCN(C(=O)Nc3ccc(C)cc3)CC2)cc1	-4.03%
C/C(CC(=O)Nc1ccc(Cl)cc1Cl)=N\NC(=O)C(=O)NCCO	6.64%
CSc1nc(NCCCO)c2c3c(sc2n1)CN(C)CC3	-47.4%
COc1ccc(C(=O)C2CCCN(C3CSCCSC3)C2)c(OC)c1 (stereo not drawn)	-43.6%
C=CCNC(=O)c1onc(CSc2ccc(F)c(F)c2)c1C(=O)O	22.4%
CN(C)CCN(C(=O)C1=COCCO1)c1nc2ccc(F)cc2s1.Cl	-73%
